Experimental data published in PubChem BioAssay (Tox21).
Inconclusive results are not listed. The source made the active and inactive calls. Unless noted, the call rests on the fitted dose curve; in most records, active means well fitted curve in the direction sought with a large enough effect in the repeat runs; inconclusive means weak or mixed curves; inactive means no such curve, though single readings can be large; an effect the other way counts as inactive or inconclusive.

Assays:
[1] = molecular target: Retinoic acid receptor RXR-alpha (Homo sapiens) (UniProt P19793); test: qHTS assay to identify small molecule agonists of the RXR signaling pathway (AID 1159527; calls by dose curve; further: nearly all actives have a fitted effect of over 35% in size)
Summary of the method: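 Agonist-mode beta-lactamase reporter assay: HEK 293T RXR-alpha-UAS-bla cells treated 16 hr at 37 C with compounds, 9-cis retinoic acid as positive control. LiveBLAzer FRET substrate, 405 nm excitation, 460/530 nm emission.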

[2] = qHTS assay to identify small molecule agonists of the RXR signaling pathway - cell viability counter screen (AID 1159529); further: nearly all actives have a fitted effect of over 50% in size
Summary of the method: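 CellTiter-Glo luminescence gave viability in the wells also read for beta-lactamase. Cells (RXR-alpha-UAS-bla HEK 293T, 2% charcoal-stripped FBS medium) had 5 hr plating, then 16 hr compound exposure at 37 C; tetraoctyl ammonium bromide served as positive control.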

[3] = qHTS assay to identify small molecule antagonists of the retinoid acid receptor (RAR) signaling pathway - cell viability counter screen (AID 1159551); further: nearly all actives have a fitted effect of over 35% in size
Summary of the method: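 Cells (C3RL4) are plated, incubated overnight, dosed with compound in DMSO, then given retinol at 1 uM final. After 6 h at 37 C, CellTiter-Glo is added and luminescence read following 30 min at room temperature.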

[4] = qHTS assay to identify small molecule antagonists of the retinoic acid receptor (RAR) signaling pathway (AID 1159552; further: nearly all actives have a fitted effect of over 50% in size)
Summary of the method: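 Luminescent RARE reporter read-out in C3RL4 cells: 6 hr co-treatment at 37 C of test compounds with retinol at 1 uM final. Cells plated overnight beforehand; luciferase reagent incubated 30 min at room temperature before reading.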

[5] = qHTS assay to identify small molecule agonists of the retinoic acid receptor (RAR) signaling pathway (AID 1159553); conditions: C3RL4 RARE luciferase reporter, agonist, 6 h; activation: at 73.3 µM (top of the series)
Summary of the method: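 Seed C3RL4 reporter cells at 1,000 per well and incubate overnight at 37 C. Add compounds in DMSO, incubate 6 hr. Add luciferase reagent, wait 30 min at room temperature, read luminescence.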

[6] = molecular target: Luciferin 4-monooxygenase (Photinus pyralis) (UniProt P08659); test: qHTS assay to identify small molecule inhibitors of firefly luciferase (AID 1224835); further: nearly all actives have a fitted effect of over 25% in size
Summary of the method: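 Inhibition of purified Photinus luciferase is measured by luminescence. Substrate levels (D-luciferin, ATP) sit at their KM values. Each compound is tested in a concentration series.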

[7] = qHTS assay to identify small molecule agonists of the constitutive androstane receptor (CAR) signaling pathway - cell viability counter screen (AID 1224836); further: nearly all actives have a fitted effect of over 45% in size
Summary of the method: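 Cell viability multiplexed with the CAR agonist screen: CellTiter-Fluor fluorescence after 23 hr at 37 C. HepG2-CYP2B6-hCAR cells got compounds at 15 concentrations with PK11195 at 0.75 uM final.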

[8] = qHTS assay to identify small molecule antagonists of the constitutive androstane receptor (CAR) signaling pathway - cell viability counter screen (AID 1224837); further: nearly all actives have a fitted effect of over 45% in size
Summary of the method: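 Viability was measured with CellTiter-Fluor in a HepG2 line carrying stably transfected hCAR and a CYP2B6-2.2kb construct. Cells were exposed for 23 hr at 37 C to 15 compound concentrations with 50 nM CITCO as agonist.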

[9] = qHTS assay to identify small molecule antagonists of the estrogen related receptor signaling pathway with the pleiotropic PPARgamma coactivator (PGC) from Tox21 10K library - cell viability counter screen (AID 1224840; active means well fitted cell-killing curve with a large enough effect in the repeat runs, not every such curve was filed as active; further: nearly all actives have a fitted effect of over 40% in size)
Summary of the method: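 Multiplexed viability counter screen in the PGC/ERR cell line: cells treated with DMSO-dissolved compounds for 17.5 hours at 37 C, then viability measured as CellTiter-Fluor fluorescence.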

[10] = qHTS assay to identify small molecule antagonists of the estrogen related receptor signaling pathway with the pleiotropic PPARgamma coactivator (PGC) from Tox21 10K library (AID 1224841; call rule not given here; further: actives are mostly falling curves and most rising ones were filed inactive; nearly all actives have a fitted effect of over 50% in size)
Summary of the method: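 Steps: plate 2,000 PGC/ERR cells per well; incubate 6 h at 37 C with 5% CO2; transfer compounds from DMSO stocks by pin tool; incubate 18 h at 37 C; add One-Glo; measure luminescence 30 min later.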

[11] = qHTS assay to identify small molecule agonists of the estrogen related receptor signaling pathway with the pleiotropic PPARgamma coactivator (PGC) from Tox21 10K library (AID 1224842); further: nearly all actives have a fitted effect of over 15% in size
Summary of the method: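 Luminescence from One-Glo (30 min, room temperature) measured after PGC/ERR cells had 18 h at 37 C with pinned compound (23 nL in DMSO). Cells had been seeded at 2,000 per well and pre-incubated 6 h.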

[12] = molecular target: Thyrotropin receptor (Homo sapiens) (UniProt P16473); test: qHTS assay to identify small molecule agonists of the thyroid stimulating hormone receptor (TSHR) signaling pathway (AID 1224843; calls by dose curve; further: nearly all actives have a fitted effect of over 45% in size)
Summary of the method: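 A cell-based cAMP HTRF format was run in TSHR-transfected HEK293 cells, 800 per well. Treatment: 30 min, room temperature. Detection: 1 h with labelled cAMP and anti-cAMP cryptate. Concentration-response over 15 points, three replicates.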

[13] = qHTS assay to identify small molecule agonists of the hypoxia (HIF-1) signaling pathway - cell viability counter screen (AID 1224844; calls by dose curve; further: nearly all actives have a fitted effect of over 50% in size)
Summary of the method: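 Cytotoxicity was measured in parallel with the HRE-driven beta-lactamase readout: after 17 hrs of compound exposure at 37C, HRE-bla ME-180 cells received CellTiter-Glo and luminescence was recorded 30 min later.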

[14] = qHTS assay to identify small molecule agonists of H2AX (AID 1224845; active means well fitted activation curve with a large enough effect in the signal ratio in the repeat runs, not every such curve was filed as active; the % refers to the signal ratio)
Summary of the method: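 Phospho-H2AX Ser139 measured by HTRF (ex 320 nm; em 665 and 620 nm) after 24 hr antibody incubation. Compounds, 15 concentrations, 0.76% DMSO, were applied to CHO-K1 cells for 3hr at 37C before lysis.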

[15] = qHTS assay to identify small molecule agonists of the hypoxia (HIF-1) signaling pathway (AID 1224846; active means well fitted activation curve with a large enough effect in the signal ratio in the repeat runs, not every such curve was filed as active; the % refers to the signal ratio)
Summary of the method: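 Compounds from the Tox21 10K library, dissolved in DMSO, are tested for induction of a hypoxia response element–controlled beta-lactamase reporter in ME-180 cells. Exposure lasts 17 hrs at 37C after a 5 hr settling period, followed by CCF4-AM FRET substrate.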

[16] = qHTS assay to identify small molecule agonists of H2AX - cell viability counter screen (AID 1224847; calls by dose curve;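 further: wild-type CHO-K1 cells; top concentration of the series differs between compounds; nearly all actives have a fitted effect of over 30% in size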)
Summary of the method: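 Counter-screen for viability: CellTiter-Glo ATP luminescence read after 3 h compound treatment (15-point titration, 0.76% DMSO final) of CHO-K1 cells at 37C, with 30 min room-temperature reagent incubation.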

[17] = qHTS assay to identify small molecule antagonists of the estrogen related receptor (ERR) signaling pathway from Tox21 library (AID 1224848); further: nearly all actives have a fitted effect of over 50% in size
Summary of the method: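 ERR cell line, 2,000 cells/well. 6 h settle, then compound (DMSO) added; 18 h at 37 C; ONE-Glo luminescence after 30 min RT.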

[18] = qHTS assay to identify small molecule antagonists of the estrogen related receptor (ERR) signaling pathway from Tox21 library - cell viability counter screen (AID 1224834); further: nearly all actives have a fitted effect of over 30% in size
Summary of the method: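 ERR cells, 2,000/well; 6 h settle at 37 C/5% CO2; pin-tool compound transfer in DMSO; 17.5 h at 37 C; CellTiter-Fluor, 30 min; fluorescence intensity.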

[19] = molecular target: Nuclear receptor subfamily 1 group I member 3 (Homo sapiens) (UniProt Q14994); test: qHTS assay to identify small molecule antagonists of the constitutive androstane receptor (CAR) signaling pathway (AID 1224838);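 further: HepG2 cells stably expressing hCAR with CYP2B6 luciferase reporter stimulated by CITCO; nearly all actives have a fitted effect of over 40% in size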
Summary of the method: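 Antagonist mode used CITCO at a final 50 nM to activate CAR in human hepatoma HepG2 cells carrying stable hCAR and a 2.2 kb CYP2B6 promoter-luciferase construct. Compounds were tested at 15 concentrations over 24 h, with luminescence as the end point.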

Measured: Potency

Thyrotropin receptor (Homo sapiens), sequence (P16473 whole entry, looked up): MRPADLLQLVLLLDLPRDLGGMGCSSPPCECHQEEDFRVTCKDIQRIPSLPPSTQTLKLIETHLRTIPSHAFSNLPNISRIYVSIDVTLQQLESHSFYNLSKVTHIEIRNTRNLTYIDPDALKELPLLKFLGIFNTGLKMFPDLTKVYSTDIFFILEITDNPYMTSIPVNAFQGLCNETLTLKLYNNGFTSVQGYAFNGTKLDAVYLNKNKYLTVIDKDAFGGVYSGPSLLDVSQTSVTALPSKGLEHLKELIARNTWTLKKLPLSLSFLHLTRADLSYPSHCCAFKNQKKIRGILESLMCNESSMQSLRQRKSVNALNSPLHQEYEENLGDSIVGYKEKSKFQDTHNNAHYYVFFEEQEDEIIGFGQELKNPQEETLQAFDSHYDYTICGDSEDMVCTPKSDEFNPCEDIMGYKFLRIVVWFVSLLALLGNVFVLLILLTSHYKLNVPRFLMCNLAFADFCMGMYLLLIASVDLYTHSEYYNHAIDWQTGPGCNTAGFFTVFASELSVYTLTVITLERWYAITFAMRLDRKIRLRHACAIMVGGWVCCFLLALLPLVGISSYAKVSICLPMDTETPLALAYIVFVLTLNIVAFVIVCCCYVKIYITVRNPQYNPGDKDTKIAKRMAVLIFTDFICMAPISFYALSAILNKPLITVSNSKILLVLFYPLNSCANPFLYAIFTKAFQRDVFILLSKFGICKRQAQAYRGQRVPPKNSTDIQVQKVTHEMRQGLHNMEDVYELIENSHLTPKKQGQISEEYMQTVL
Retinoic acid receptor RXR-alpha (Homo sapiens), sequence (P19793 whole entry, looked up): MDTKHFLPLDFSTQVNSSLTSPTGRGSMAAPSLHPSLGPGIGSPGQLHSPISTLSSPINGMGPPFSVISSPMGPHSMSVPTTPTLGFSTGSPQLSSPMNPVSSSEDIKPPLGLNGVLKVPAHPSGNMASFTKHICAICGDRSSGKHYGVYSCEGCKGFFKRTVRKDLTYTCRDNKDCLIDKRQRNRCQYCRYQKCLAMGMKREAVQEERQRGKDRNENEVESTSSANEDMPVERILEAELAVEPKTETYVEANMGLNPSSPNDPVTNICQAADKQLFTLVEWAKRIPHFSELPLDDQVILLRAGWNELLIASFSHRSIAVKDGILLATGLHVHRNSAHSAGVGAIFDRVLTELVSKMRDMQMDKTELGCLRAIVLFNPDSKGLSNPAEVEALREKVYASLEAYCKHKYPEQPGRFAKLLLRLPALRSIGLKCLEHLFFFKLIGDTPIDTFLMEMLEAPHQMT
Luciferin 4-monooxygenase (Photinus pyralis), sequence (P08659 whole entry, looked up): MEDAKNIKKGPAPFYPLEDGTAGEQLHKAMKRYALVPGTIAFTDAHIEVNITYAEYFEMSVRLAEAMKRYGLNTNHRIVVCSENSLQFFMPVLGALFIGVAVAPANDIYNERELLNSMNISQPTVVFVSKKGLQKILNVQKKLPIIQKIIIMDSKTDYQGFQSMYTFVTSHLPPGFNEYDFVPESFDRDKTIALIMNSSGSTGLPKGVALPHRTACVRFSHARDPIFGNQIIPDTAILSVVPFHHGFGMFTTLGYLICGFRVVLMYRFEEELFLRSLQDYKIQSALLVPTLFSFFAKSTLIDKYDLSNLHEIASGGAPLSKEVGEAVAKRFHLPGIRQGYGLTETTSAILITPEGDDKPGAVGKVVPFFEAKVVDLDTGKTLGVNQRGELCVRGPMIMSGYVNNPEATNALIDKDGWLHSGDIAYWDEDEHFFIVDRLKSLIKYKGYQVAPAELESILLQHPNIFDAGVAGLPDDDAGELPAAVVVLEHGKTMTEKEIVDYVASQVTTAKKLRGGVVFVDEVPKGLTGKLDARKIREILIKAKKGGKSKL
Nuclear receptor subfamily 1 group I member 3 (Homo sapiens), sequence (Q14994 whole entry, looked up): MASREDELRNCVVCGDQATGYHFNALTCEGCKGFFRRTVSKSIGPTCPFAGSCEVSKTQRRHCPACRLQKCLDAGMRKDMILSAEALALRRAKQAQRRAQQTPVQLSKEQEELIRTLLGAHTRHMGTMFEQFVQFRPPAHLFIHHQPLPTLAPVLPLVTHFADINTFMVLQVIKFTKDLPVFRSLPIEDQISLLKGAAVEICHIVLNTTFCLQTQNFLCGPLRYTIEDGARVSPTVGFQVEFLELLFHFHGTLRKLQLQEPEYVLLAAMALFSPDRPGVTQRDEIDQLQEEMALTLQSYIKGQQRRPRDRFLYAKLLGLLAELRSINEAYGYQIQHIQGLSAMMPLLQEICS

CCCCCCCCC(=O)OCC
not listed: [18] | [19]
inactive: all other assays above

CC(=O)N(CC(O)CO)c1c(I)c(C(=O)NCC(O)CO)c(I)c(C(=O)NCC(O)CO)c1I (configuration not stated)
not listed: [4] | [10] | [11] | [12] | [17] | [19]
inactive: all other assays above

CCC(CO)CO
not listed: [6] | [10] | [11] | [12] | [16] | [17] | [18] | [19]
inactive: all other assays above

O=C1CC[C@H](C(=O)N2CCCCC2)N1
not listed: [4] | [10] | [11] | [17] | [19]
inactive: all other assays above

CCS(=O)(=O)CCn1c([N+](=O)[O-])cnc1C
not listed: [6] | [10] | [15] | [16] | [18]
inactive: all other assays above

CC(C)CCO
not listed: [4] | [10] | [11] | [13] | [15] | [17] | [19]
inactive: all other assays above

Nc1cc(C(=O)O)ccc1Cl
not listed: [6] | [9] | [10] | [11] | [15] | [16] | [17] | [19]
inactive: all other assays above
